SARS PLpro yeast – SARS-CoV PLP inhibition in yeast | S. cerevisiae expressing SARS-CoV PLpro, growth rescue | Potency, µM (top dose mostly 32.9 µM), most hits filed as activators | 330,000 compounds, 0.19% hits; further: nearly all actives have a fitted effect of over 55% in size
CHX counter – counter-screen for Shiga toxin inhibitors: cycloheximide protein synthesis inhibition; cell reporter, cycloheximide protein synthesis inhibition counterscreen; max response, %; 300,000 compounds, 12% hits; AID 2314; in the data active means max response mostly above about 13%, no sharp cut-off; inactive means mostly below about 14%; further: read at 38.3 µM for the half of the compounds with a filed dose
NS1 inh – inhibitors of influenza NS1 protein function. Potency, µM (titrated, usually from 46.1 µM). 270,000 compounds, 0.4% hits. AID 2326; further: actives are rising curves; nearly all actives have a fitted effect of over 50% in size
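Compounds were scored for reversing the slow growth caused by influenza A NS1 in S. cerevisiae, measured by optical density at 600 nm. Assay medium contained 2% galactose at pH 6.0; NS1-free yeast of the same strain were the positive control.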
Shiga toxin inh – blocks Shiga toxin action in Vero cells; Vero cells, Shiga toxin protein synthesis inhibition reporter; inhibition, % at 38.7 µM; 290,000 compounds, 9.2% hits; in the data active means inhibition mostly above about 28%, no sharp cut-off; inactive means mostly below about 43%
Hits are given with their value; i = inactive; ? = inconclusive; nt = no result given; [ ] = remark or other dose. Only some compounds are listed: those with a hit (about 12% of all), similar ones and a draw of the others. Unless noted, the call rests on the fitted dose curve.

SMILES	SARS PLpro yeast	CHX counter	NS1 inh	Shiga toxin inh
COc1ccccc1N1C(=O)NC(=O)/C(=C/c2ccc3c(c2)Cc2ccccc2-3)C1=O	i	i	i	45
N#Cc1ccc(OC(=O)C2CCN(C3=NS(=O)(=O)c4ccccc43)CC2)cc1	i	nt	nt	nt
CN(CCOc1ccccc1Cl)Cc1ccccc1	i	13	i	nt
COc1cc(CO)ccc1OCC(=O)N1CCc2ccccc21	i	19	i	24
Cc1oncc1C(=O)N1CCCC(CO)(Cc2ccc(F)cc2F)C1 (stereo not given)	i	17	i	i
COCCNC(=O)c1cccc(OC2CCN(Cc3cccc(C(C)=O)c3)CC2)c1	i	i	i	i
COc1ccc(C(CNC(=O)COc2ccc(F)cc2Cl)N2CCOCC2)cc1 (stereo not given)	i	nt	nt	nt
Cc1nc2c(sc(=S)n2Cc2ccco2)c(=O)n1CC(=O)Nc1cc(F)ccc1F	i	i	i	i
COc1cccc(CNn2cnnc2)c1O	i	i	i	i
O=C(NCCc1ccccc1)NC1CCCCC1	?	39	i	52
O=C(Cc1cccs1)Nc1ccccc1-c1nc2ccccc2[nH]1	i	i	i	i
COc1cc2ccccc2cc1C(=O)NCc1ccncc1	i	i	i	i
Cc1c(C(=O)N/N=C/c2ccc(N(C)C)cc2)[nH]c2ccc(Cl)cc12	i	i	i	i
COc1ccc(NC(=O)c2cc3ccccc3cc2OC)cc1	?	29	i	i
Cc1cc2nc(-c3ccc(SCc4ccccc4C#N)nc3)[nH]c2cc1C	i	34.3	i	45.6
O=C(N/N=C/c1cc([N+](=O)[O-])ccc1O)c1c[nH]c2ccccc12	i	i	i	i
O=C(CN1CCN(CC(=O)Nc2ccc(F)cc2)CC1)NCC1(N2CCOCC2)CCCCC1	i	nt	nt	nt
CSc1ncnc2nc[nH]c12	nt	nt	i	nt
CC1=NN(c2ccccc2)C(=O)[C@@H]1N=Nc1ccc(S(N)(=O)=O)cc1	nt	nt	i	nt
NC1=NC(c2ccccc2C(F)(F)F)N(c2ccc(F)c(Cl)c2)C(N)=N1 (stereo not given)	i	i	i	i
Cc1ccc(NC(=O)Nc2cnccn2)cc1C	i	28	i	96
C/C(=N\NC(=O)c1cc(O)ccc1O)c1cccc(NC(=O)c2cccc(Cl)c2)c1	i	40.7	i	70.7
CC(=O)NCCC(=O)Nc1nc2c(ccc3ccccc32)s1	i	15	i	i
CC(/C=N/N1CCN(c2ccccn2)CC1)=C\c1ccccc1	i	23	i	47
O=C(Nc1cccc(O)c1)c1cc(-c2ccco2)on1	i	22.2	i	48.9
SMILES	SARS PLpro yeast	CHX counter	NS1 inh	Shiga toxin inh
CN(CC(=O)Nc1ccccc1Cl)C1CCS(=O)(=O)C1 (stereo not given)	i	nt	nt	nt
COc1cccc(N2CCN(C(=O)/C=C/c3ccco3)CC2)c1	i	41	nt	i
CCc1ccc2nc(NC(=O)CCCc3cccs3)sc2c1	i	33	i	49
Cc1nc(NC(=O)C(C)Oc2cccc(Cl)c2)sc1C(=O)N(C)C (stereo not given)	i	i	i	i
O=C1COc2ccc(C(=O)COC(=O)/C=C/c3ccco3)cc2N1	i	nt	nt	nt
Cc1cccc(NC(=O)c2sc3nc(N)c(C#N)cc3c2N)c1	i	31	i	72
Cc1cc(C)c(C#N)c(Nc2cccc(C)c2C)n1	i	i	i	i
c1ccc(CCc2nn3c(C4COc5ccccc5O4)nnc3s2)cc1 (stereo not given)	i	24	nt	35
CC(=O)c1ccc(S(=O)(=O)NC2CC(=O)N(c3cccc(F)c3)C2)cc1 (stereo not given)	i	nt	nt	nt
CCNC(=O)COc1cccc2ccccc12	i	i	i	i
Clc1cccc(C2CCN(Cc3nc(CC4CC4)no3)C2)c1 (stereo not given)	i	i	i	i
COc1cc(Cl)ccc1OCc1cc(C(=O)NCC(C)c2ccccc2)no1 (stereo not given)	i	25	i	i
COCC(=O)Nc1nnc(-c2ccc(C(C)(C)C)cc2)s1	i	52	i	91
Cn1ccc(NC(=O)c2ccc(Cl)cc2)n1	i	nt	nt	nt
CCCC[C@]12Cc3cc(OC)c(OC)cc3C(O1)C1=C(O2)C(=O)c2ccccc2C1=O	i[6.58 µM]	i	i	i
COc1ccc(N=NC2C(=O)N(c3ccccc3)N=C2C)cc1 (stereo not given)	i	i	i	i
CC(NC(=O)Nc1ccc2c(c1)OCO2)C1CCCO1 (stereo not given)	i	44	i	72
N#C/C(=C\c1ccc(N2CCCCC2)o1)C(=O)Nc1cccc(Br)c1	i	58.2	i	105.7
O=C(NNC(=S)Nc1ccccc1)NNC(=S)Nc1ccccc1	i	i	i	i
Cn1cccc1C(=O)C(=O)Nc1ccccc1C(F)(F)F	i	39.9	nt	64.9
COc1ccc(Nc2nccc(NCCO)n2)cc1	nt	41.2	nt	71.8
Cc1cc(C)n(/N=C/c2c[nH]c3ccccc23)c(=O)c1	i	i	i	i
COC(=O)c1ccc(C(=O)OC)c(NC(=S)N2CCN(c3ccccn3)CC2)c1	i	i	i	i
O=C(N/N=C/c1cccs1)c1n[nH]c2c1CCC2	i	33.4	i	45.0
CC1(C)CC(CCNC(=O)c2ccco2)CC(C)(C)N1	i	i	i	i
SMILES	SARS PLpro yeast	CHX counter	NS1 inh	Shiga toxin inh
O=C(/C=C/c1ccccc1)c1ccc2c(c1)OCO2	i	37	i	59
CC(C)NC(=O)/C(C#N)=C/c1ccc2c(c1)OCCO2	i	21.8	i	85.3
COCCNC(=O)CN1CCC(NC(=O)Nc2ccc(C(F)(F)F)cc2)CC1	i	i	i	i
O=C(Nc1nncs1)C1COc2ccccc2O1 (stereo not given)	i	14	i	50
O=[N+]([O-])CC(=Nc1ccc(Cl)cc1)N/N=C\c1oc(O)c2ccccc12	i	21	i	i
Cc1c(O)ccc2c(CC(=O)N[C@@H](Cc3ccccc3)C(=O)O)cc(=O)oc12	i	i	i	i
CC1(C)CNC(=O)c2sc(NC(=O)c3ccccc3Cl)nc2C1	i	17	i	i
CCOc1ccc(-c2nnc(-c3ccccc3)o2)cc1	i	29	i	77
Cc1cccc2nc(COc3ccc(-c4ccccc4)cc3)cn12	i	43.2	i	84.6
Cc1ccc(NCc2ccccc2O)cc1C	i	33.0	nt	101.7
CCOc1ncccc1C(=O)OCC(=O)c1cc(C)n(Cc2ccco2)c1C	i	27	i	67
COc1cc(C=C2C(=O)OC(C)(C)OC2=O)ccc1OCC(=O)Nc1ccccc1	i	17	i	95
Cc1ccc(S(=O)(=O)N2CCN(C(=O)Cn3c(=O)cnc4ccccc43)CC2)cc1	i	nt	nt	nt
Cc1ccc(-c2nc3ccccn3c2C=O)cc1	i	31.7	i	65.7
N#Cc1c(-c2ccccc2)cc2nc3ccccc3n2c1N	i	24	i	i
Cc1cc(C)nc(NC(=O)c2c(-c3ccccc3Cl)noc2C)c1	i	i	i	i
O=C(CSC(=S)N1CCCC1)NCC(=O)Nc1ccc(F)c(F)c1	i	i	i	i
Cc1ccc(CN2CCN(Cc3ccc(C)o3)[C@@H](C)C2)o1	nt	nt	i	nt
Cc1ncoc1C(=O)N1CCc2c([nH]c3ccccc23)C1C(C)(C)C (stereo not given)	i	i	i	i
Cc1noc(C)c1C(=O)OCC(=O)c1cc(C)n(Cc2ccccc2Cl)c1C	i	45	i	63
COc1ccc(NC(=O)NC(=O)c2ccccc2)cc1	i	25.0	i	nt
CCc1ccc(NC(=S)NC(=O)CC(C)C)cc1	?	70.5	?	19.1
